The supplement of paper PMC12350171

The molecules below were run on Haemophilus parainfluenzae (assay: growth AUC normalised to DMSO control (fraction of control); higher = less growth inhibition, active = hit call of the paper). Settings: 20 µM;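 active = AUC significantly below DMSO controls by Student t-fit with adjusted P under 0.01; inactive = not significantly reduced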.
How it was run: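 After two anaerobic passages, pathogens were added at a starting OD578 of 0.01 to pre-reduced mGAM plates holding compound at 20 μM with 1% DMSO; hemin and NAD were supplemented for Haemophilus parainfluenzae. Sealed with breathable membranes, plates were read at OD578 hourly for 24 h, in three biological replicates. The trapezoidal rule, applied up to the exponential-to-stationary transition, gave the growth-curve AUC, which was normalised to DMSO controls on the same plate.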

| SMILES | growth AUC normalised to DMSO control |
| --- | --- |
| C#Cc1cccc(Nc2ncnc3cc(OCCOC)c(OCCOC)cc23)c1 [Erlotinib] | 1.04 (inactive) |
| COc1ccc2[nH]c([S+]([O-])Cc3ncc(C)c(OC)c3C)nc2n1 (configuration not stated) [Tenatoprazole] | 0.978 (inactive) |
| Clc1ccccc1C(c1ccccc1)(c1ccccc1)n1ccnc1 [Clotrimazole] | 0.968 (inactive) |
| CN1CCCN=C1/C=C/c1cccc(O)c1 [Oxantel pamoate] | 0.916 (inactive) |
| CCC(=O)[C@@]1(C)[C@H](C)C[C@H]2[C@@H]3CCC4=CC(=O)C=C[C@]4(C)[C@H]3[C@@H](O)C[C@@]21C [Rimexolone] | 0.998 (inactive) |
| CN1CCN(C2=Nc3cc(Cl)ccc3Nc3ccccc32)CC1 [Clozapine] | 1.02 (inactive) |
| Nc1nc(=O)n([C@@H]2CS[C@H](CO)O2)cc1F [(-) Emtricitabine] | 0.97 (inactive) |
